Unmarked numbers belong to inactive results.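 Rule for the calls: active = viability increase at or above a cutoff of the median across tested compounds plus 3 SD (cut at about 8.5% in these data, passing the limit was not always enough); inconclusive = some gains above the cutoff, reason not given; inactive = the rest.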

This test is described as follows: doxorubicin toxicity protection in MRP-1 cells – H69AR cells, CellTiter-Glo, duplicate, MRP-1 activator project, pilot screen (AID 807).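 Note: compound pretreatment 18-22 h then 72 h combined with doxorubicin; 0% = doxorubicin alone and 100% = vehicle without doxorubicin.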 The conditions noted are these: H69AR viability with doxorubicin, CellTiter-Glo luminescence; at 10 µM; stronger effect = higher value.
Regarding `CCOC(=O)N1CCC(NC(=O)c2csc3c2CCCC3)CC1`, the viability increase was -2.82%.

For the molecule `CC1CCCCN1C(=O)c1ccccc1NC(=O)c1ccco1` (centres undefined), the viability increase is -2.69%.

Turning to `CCOC(=O)N1CCN(C(=O)CSc2nnc(-c3ccc(C(C)(C)C)cc3)o2)CC1`, the viability increase is -1.07%.

Take `O=C(CN1C(=O)CSc2ncccc21)N1CCOCC1`: the viability increase is -0.22%.

With `CN(C)S(=O)(=O)c1ccc(C(=O)Nc2nc(-c3cccs3)cs2)cc1`, the viability increase is -1.56%.

Take `CN(C)C=NC(=O)/C(C#N)=C1\CCc2ccccc2N1`: the viability increase was -2.2%.

Regarding `COc1cc2c(c(O)c1OC)C(=O)C(OC)CCC2` (centres undefined), the viability increase is -0.47%.

As for `COc1cc(NC(=O)c2cc3c(=O)n(C)c4ccccc4c3n2C)cc(OC)c1OC`, the viability increase is -3.3%.

On to `Cc1ccc(S(=O)(=O)/N=C/c2ccco2)cc1`, for which the viability increase is -1.73%.

In the case of `C=CCc1c(C)nc(SC)nc1Nc1ccc(C(C)=O)cc1`, the viability increase was -3.83%.

Turning to `O=C(O)CCCCCN1C(=O)C(=O)/C(=C(/O)c2ccccc2)C1c1ccccc1` (centres undefined), the viability increase is 0.21%.

As to `CCOC(=O)N1CCN(C(=O)c2cnn3ccccc23)CC1`, the viability increase was -1.3%.

With `Brc1cccc(-c2nnc3sc(CNCc4ccco4)cn23)c1`, the viability increase is -4.13%.

As to `O=C(Nc1ccccc1)OCC1CCCN2CCCCC12` (centres undefined), the viability increase is -0.94%.

For the molecule `O=C(NCc1ccco1)c1ccc(S(=O)(=O)c2cccc(S(=O)(=O)N3CCOCC3)c2)cc1`, the viability increase is -4.28%.

Turning to `CC1Cc2nc(SCC(=O)NCc3ccco3)n(-c3ccccc3)c(=O)c2S1` (centres undefined), the viability increase was -4.56%.

For the molecule `CCc1ccc2[nH]cc(C(=O)OCCOC)c(=O)c2c1`, the viability increase was -1.15%.

Consider `CC1CCc2c(sc3ncnc(NCCN4CCOCC4)c23)C1` (centres undefined), for which the viability increase was -6.47%.

Regarding `O=C(c1cc(-c2ccccc2O)on1)N1CCCC1`, the viability increase was -4.17%.

In the case of `Cc1ccc(-c2nc(NC(=O)CSc3nnc4scc(-c5ccccc5)n34)ns2)cc1`, the viability increase was 1.17%.

Turning to `COCCNC(=O)CS(=O)(=O)Cc1nc(-c2ccc(C)cc2)oc1C`, the viability increase was -0.43%.

For `CCOc1cccc(C2c3c(oc4cc(C)c(C)cc4c3=O)C(=O)N2CCCN(C)C)c1` (centres undefined), the viability increase was -3.58%.

In the case of `COc1ccc(-c2nc(C#N)c(NC(C)C)o2)cc1`, the viability increase is -0.02%.

In the case of `O=C1CSC(c2nn(-c3ccccc3)cc2-c2cc3ccccc3oc2=O)N1Cc1ccco1` (centres undefined), the viability increase is -4.75%.

In the case of `O=C(NCCC1=CCCCC1)c1ccc2c(=O)n3c(nc2c1)CCCCC3`, the viability increase is -1.07%.

In the case of `O=C(Cn1c(=O)oc2cc(S(=O)(=O)N3CCCC3)ccc21)N1CCN(c2ccccn2)CC1`, the viability increase was 0.96%.

In the case of `Cc1onc(-c2c(F)cccc2Cl)c1C(=O)OCC(=O)Nc1c(C)n(C)n(-c2ccccc2)c1=O`, the viability increase was -0.55%.

`COCCNC(=O)CN1C(=O)CSc2cc(S(=O)(=O)N3CCCCCC3)ccc21`: the viability increase is -1.52%.

Consider `O=C(O)c1ccccc1C(=O)c1cccs1`, for which the viability increase was -0.3%.

Take `CCCC(=O)Nc1ccccc1-c1nnc(SC)[nH]c1=O`: the viability increase is -2.76%.

With `COCCNC(=O)CN1C(=O)COc2ccc(Cl)cc21`, the viability increase is -1.25%.

In the case of `O=C(NCCC1=CCCCC1)C1CCN(c2nnc(-n3cccc3)s2)CC1`, the viability increase was -0.38%.

As for `COc1ccc(C2C(C(=O)Nc3ccccn3)=C(C)Nc3ncnn32)c(OC)c1` (centres undefined), the viability increase is -1.04%.

Regarding `Cc1cc(C)c2c(n1)SCC(=O)N2CC(=O)NCCC1=CCCCC1`, the viability increase is -0.04%.

`COCCNC(=O)C1CCN(S(=O)(=O)c2ccccc2)CC1`: the viability increase is -1.38%.

Turning to `NC(=O)c1ccsc1NC(=O)C1CCCCC1`, the viability increase is -0.9%.

As to `CCOc1ccc(-c2nc(C#N)c(N3CCN(Cc4ccccc4)CC3)o2)cc1`, the viability increase was -0.05%.

Regarding `CCOC(=O)C1=C(C)NC(=O)NC1c1ccc(N(CC)CC)cc1` (centres undefined), the viability increase was -1.3%.

As to `N#CC1=C(N)OC2=C(C(=O)CCC2)C1c1ccsc1` (centres undefined), the viability increase was -1.81%.

The values are drawn from PubChem BioAssay.
